Results as given in PubChem BioAssay (Tox21).
“And” between values parts separate entries of the source, which are not always exact repeats. Equal entries are not always repeated. Results filed as inconclusive are left out. Some compounds were tested as several samples or in several runs, with calls that do not always agree. The source made the active and inactive calls. The call rests on the fitted dose curve; in most records, active means well fitted curve in the direction sought with a large enough effect in the repeat runs; inconclusive means weak or mixed curves; inactive means no such curve, though single readings can be large; an effect the other way counts as inactive or inconclusive.

Experiments:
[1] = Human pregnane X receptor (PXR) small molecule agonists, qHTS cell viability counter screen (AID 1346977); conditions: PXR-Luc HepG2 viability, CellTiter-Fluor, 24 h; series mostly up to 92.4 µM; further: nearly all actives have a fitted effect of over 50% in size; further: potency means the concentration at half of the fitted maximal effect
How it was run: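 Measures live-cell protease fluorescence (CellTiter-Fluor) in PXR-Luc HepG2 cells treated 24hr with compounds at 37C. Cells had 5hr to attach before pin transfer of DMSO solutions.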

[2] = Caspase-3/7 induction in HepG2 cells by small molecules, qHTS assay (AID 1346978); conditions: HepG2 caspase-3/7 activation, Caspase-Glo luminescence, 17 h; series mostly up to 92.4 µM; further: nearly all actives have a fitted effect of over 15% in size; further: potency means the concentration at half of the fitted maximal effect
How it was run: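 Caspase-3/7 induction was measured by Caspase-Glo 3/7 luminescence (30 min, room temperature) after a 17 hr compound exposure of wild-type HepG2 cells seeded at 2,000 per well and pre-incubated 5 hr.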

[3] = Caspase-3/7 induction in CHO-K1 cells by small molecules, qHTS cell viability counter screen (AID 1346979); conditions: CellTiter-Fluor fluorescence, 17 h; series mostly up to 92.4 µM; further: nearly all actives have a fitted effect of over 35% in size
How it was run: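 In the same wells as the caspase read, viability of compound-treated wild-type CHO-K1 cells was assessed using CellTiter-Fluor, added after 16hr at 37C and measured by fluorescence following 1hr further incubation.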

[4] = Caspase-3/7 induction in CHO-K1 cells by small molecules, qHTS assay (AID 1346980); conditions: CHO-K1 caspase-3/7 induction, Caspase-Glo luminescence, 17 h; series mostly up to 92.4 µM; further: nearly all actives have a fitted effect of over 15% in size
How it was run: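 Luminescent Caspase-Glo 3/7 read (30min, room temperature) quantified apoptosis induction. Cells were wild-type CHO-K1, treated with compound for 17hr at 37 C and 5% CO2.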

[5] = Caspase-3/7 induction in HepG2 cells by small molecules, qHTS cell viability counter screen (AID 1346981); conditions: CellTiter-Fluor fluorescence, 17 h; series mostly up to 92.4 µM; further: nearly all actives have a fitted effect of over 30% in size; further: potency means the concentration at half of the fitted maximal effect
How it was run: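 In this quantitative HTS counter screen, compounds delivered in DMSO were left on unmodified HepG2 cells for 16 hr at 37 C. Viability was then determined fluorometrically with CellTiter-Fluor, in parallel with caspase-3/7 induction in the same wells.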

[6] = molecular target: Nuclear receptor subfamily 1 group I member 2 (Homo sapiens) (UniProt O75469); experiment: Human pregnane X receptor (PXR) small molecule agonists, qHTS assay (AID 1346982); conditions: PXR-Luc HepG2, CYP3A4 luciferase reporter, 24 h; series mostly up to 92.4 µM; further: nearly all actives have a fitted effect of over 35% in size; further: potency means the concentration at half of the fitted maximal effect
How it was run: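 Reporter HepG2 cells expressing PXR-Luc are cultured in charcoal-stripped FBS (5%), treated with compounds for 24 hr at 37 C, and assayed by ONE-Glo luminescence after 30 min at room temperature.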

[7] = molecular target: Cytochrome P450 2D6 (Homo sapiens) (UniProt P10635); experiment: Cytochrome P450 Family 2 Subfamily D Member 6 (CYP2D6) small molecule antagonists: luciferase reporter qHTS assay (AID 1671196); conditions: P450-Glo CYP2D6 enzyme assay, luciferin luminescence, 1 h; series mostly up to 115 µM; further: nearly all actives have a fitted effect of over 50% in size; further: potency means the concentration at half of the fitted maximal effect
How it was run: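 Test chemicals meet CYP2D6 plus proluciferin substrate (10 min, RT); NADPH regenerating solution then drives turnover for 1 h. Detection reagent halts the reaction; luminescence measured after 20 min.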

[8] = molecular target: Cytochrome P450 2C19 (Homo sapiens) (UniProt P33261); experiment: Cytochrome P450 Family 2 Subfamily C Member 19 (CYP2C19) small molecule antagonists: luciferase reporter qHTS assay (AID 1671197); conditions: P450-Glo CYP2C19 enzyme, luciferin luminescence, 1 h; series mostly up to 115 µM; further: nearly all actives have a fitted effect of over 65% in size; further: potency means the concentration at half of the fitted maximal effect
How it was run: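 Luminescent readout of CYP2C19 activity: luciferin product detected 20 min after adding detection reagent. Before that, compound and enzyme-substrate mix preincubated 10 min at room temperature; NADPH-regenerating system started a 1 h, 37C reaction. Ketoconazole as positive control.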

[9] = molecular target: Cytochrome P450 2C9 (Homo sapiens) (UniProt P11712); experiment: Cytochrome P450 Family 2 Subfamily C Member 9 (CYP2C9) small molecule antagonists: luciferase reporter qHTS assay (AID 1671198); conditions: P450-Glo CYP2C9 enzyme assay, luciferin luminescence; series mostly up to 115 µM; further: nearly all actives have a fitted effect of over 50% in size; further: potency means the concentration at half of the fitted maximal effect
How it was run: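 Enzyme-substrate mix preincubated with compound 10 min at room temperature; reaction started with NADPH regeneration solution, 1 h 37C. Luminescent luciferin product read after 20 min detection reagent.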

[10] = molecular target: Cytochrome P450 1A2 (Homo sapiens) (UniProt P05177); experiment: Cytochrome P450 Family 1 Subfamily A Member 2 (CYP1A2) small molecule antagonists: luciferase reporter qHTS assay (AID 1671199); conditions: P450-Glo CYP1A2 enzyme, luciferin luminescence, 1 h; series mostly up to 115 µM; further: nearly all actives have a fitted effect of over 50% in size; further: potency means the concentration at half of the fitted maximal effect
How it was run: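 Steps: enzyme-substrate mix dispensed; test compounds and furafylline control pinned in; 10 min room temperature; NADPH regeneration solution added, 1 h; reaction stopped with luciferin detection reagent; luminescence read after 20 min.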

[11] = molecular target: Cytochrome P450 3A4 (Homo sapiens) (UniProt P08684); experiment: Cytochrome P450 Family 3 Subfamily A Member 4 (CYP3A4) small molecule antagonists: luciferase reporter qHTS assay (AID 1671201); conditions: P450-Glo CYP3A4 enzyme, luciferin luminescence, 1 h; series mostly up to 115 µM; further: nearly all actives have a fitted effect of over 50% in size; further: potency means the concentration at half of the fitted maximal effect
How it was run: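 Inhibition of CYP3A4 is measured as loss of light: the enzyme converts a proluciferin substrate to luciferin, detected luminescently. Reaction ran 1 h at room temperature with NADPH regeneration after a 10 min compound preincubation.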

[12] = molecular target: Voltage-gated inwardly rectifying potassium channel KCNH2 (Homo sapiens) (UniProt Q12809); experiment: Human Ether-a-go-go-Related Gene (hERG) channel small molecule antagonists: fluorescence cell-based qHTS assay (AID 1671200); conditions: hERG-U2OS cells, FluxOR thallium flux fluorescence; series mostly up to 76.8 µM
How it was run: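 Quantitative HTS in hERG-U2OS cells: thallium entry through the channel reports activity, read as continuous 480/540 nm fluorescence over 2 min after stimulus addition.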

[13] = molecular target: Nuclear receptor subfamily 1 group I member 2 (Rattus norvegicus) (UniProt Q9R1A7); experiment: Rat pregnane X receptor (rPXR) activation by small molecules, qHTS assay (AID 1346983); conditions: rPXR luciferase reporter cells, One-Glo luminescence, 24 h; stronger effect = higher value; further: nearly all actives have a fitted effect of over 20% in size
How it was run: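 Luminescent readout (One-Glo luciferase, 30 min room temperature) followed 24 hr compound treatment at 37 C of rPXR cells plated 2,000 per well and preincubated 5hr; qHTS format with compounds delivered in DMSO.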

[14] = molecular target: Nuclear receptor subfamily 1 group I member 2 (Homo sapiens) (UniProt O75469); experiment: CYP3A4 induction through human pregnane X receptor (PXR) by small molecules, qHTS assay (AID 1346984); conditions: DPX-2 HepG2 PXR, CYP3A4-luciferin luminescence, 24 h; series mostly up to 46.1 µM; further: nearly all actives have a fitted effect of over 40% in size
How it was run: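 Induction measured in HepG2-based DPX-2 cells co-expressing human PXR and a CYP3A4 promoter-driven luciferase. After a 24-hour compound exposure, cells received CYP3A4 luciferin substrate at 3uM final for 3 hours, and light output was then recorded.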

[15] = molecular target: Nuclear receptor subfamily 1 group I member 2 (Homo sapiens) (UniProt O75469); experiment: Human pregnane X receptor (PXR) activation by small molecules, qHTS assay (AID 1346985); conditions: DPX-2 HepG2 CYP3A4-luciferase, 24 h; series mostly up to 38.3 µM; further: nearly all actives have a fitted effect of over 40% in size
How it was run: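 DPX-2 cells (HepG2 co-transfected with a PXR response element and a CYP3A4-promoter luciferase construct) were seeded at 2,000 per well, rested 5 hr at 37C, then exposed to DMSO-dissolved compounds for 24 hr. Activation was read as luciferase luminescence.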
On the % scale 0 is the no-effect control and ±100 the full control effect.

Sequence of Nuclear receptor subfamily 1 group I member 2 (Rattus norvegicus) (Q9R1A7 whole entry, looked up): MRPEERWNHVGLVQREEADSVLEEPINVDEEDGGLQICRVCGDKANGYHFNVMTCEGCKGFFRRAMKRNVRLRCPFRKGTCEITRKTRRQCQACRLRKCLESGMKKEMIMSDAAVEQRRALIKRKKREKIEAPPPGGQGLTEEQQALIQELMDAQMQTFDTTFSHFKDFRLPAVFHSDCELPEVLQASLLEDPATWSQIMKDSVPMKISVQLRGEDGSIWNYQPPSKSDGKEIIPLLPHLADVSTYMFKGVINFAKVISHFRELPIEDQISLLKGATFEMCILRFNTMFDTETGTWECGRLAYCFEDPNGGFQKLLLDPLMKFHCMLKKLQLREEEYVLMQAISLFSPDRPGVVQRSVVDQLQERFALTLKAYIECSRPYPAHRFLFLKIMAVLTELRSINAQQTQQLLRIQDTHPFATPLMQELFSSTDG
Sequence of Cytochrome P450 2C19 (Homo sapiens) (P33261 whole entry, looked up): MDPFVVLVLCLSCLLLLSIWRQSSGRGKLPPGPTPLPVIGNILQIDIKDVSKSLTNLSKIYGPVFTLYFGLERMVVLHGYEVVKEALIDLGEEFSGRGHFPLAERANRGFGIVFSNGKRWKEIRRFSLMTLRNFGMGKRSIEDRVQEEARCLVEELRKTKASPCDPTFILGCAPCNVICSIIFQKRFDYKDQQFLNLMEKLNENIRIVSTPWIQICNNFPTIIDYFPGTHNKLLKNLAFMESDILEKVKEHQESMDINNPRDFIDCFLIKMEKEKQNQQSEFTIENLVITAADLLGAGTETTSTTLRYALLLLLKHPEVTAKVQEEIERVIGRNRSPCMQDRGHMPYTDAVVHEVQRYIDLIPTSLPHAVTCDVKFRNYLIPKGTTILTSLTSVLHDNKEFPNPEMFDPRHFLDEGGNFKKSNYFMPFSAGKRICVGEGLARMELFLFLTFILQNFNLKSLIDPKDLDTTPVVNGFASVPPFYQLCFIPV
Sequence of Cytochrome P450 2D6 (Homo sapiens) (P10635 whole entry, looked up): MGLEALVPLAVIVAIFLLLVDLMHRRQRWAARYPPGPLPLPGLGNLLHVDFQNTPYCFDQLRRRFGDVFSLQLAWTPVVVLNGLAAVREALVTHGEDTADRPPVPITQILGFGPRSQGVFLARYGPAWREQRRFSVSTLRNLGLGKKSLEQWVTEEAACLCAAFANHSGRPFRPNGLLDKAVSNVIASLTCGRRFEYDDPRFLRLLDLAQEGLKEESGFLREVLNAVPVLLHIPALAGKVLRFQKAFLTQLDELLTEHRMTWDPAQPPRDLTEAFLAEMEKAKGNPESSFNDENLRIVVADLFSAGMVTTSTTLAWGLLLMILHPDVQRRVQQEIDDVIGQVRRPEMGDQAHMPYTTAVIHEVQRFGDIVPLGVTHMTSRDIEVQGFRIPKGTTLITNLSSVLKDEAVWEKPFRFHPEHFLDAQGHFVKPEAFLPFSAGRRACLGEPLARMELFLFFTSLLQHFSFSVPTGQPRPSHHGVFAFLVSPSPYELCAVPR
Sequence of Cytochrome P450 1A2 (Homo sapiens) (P05177 whole entry, looked up): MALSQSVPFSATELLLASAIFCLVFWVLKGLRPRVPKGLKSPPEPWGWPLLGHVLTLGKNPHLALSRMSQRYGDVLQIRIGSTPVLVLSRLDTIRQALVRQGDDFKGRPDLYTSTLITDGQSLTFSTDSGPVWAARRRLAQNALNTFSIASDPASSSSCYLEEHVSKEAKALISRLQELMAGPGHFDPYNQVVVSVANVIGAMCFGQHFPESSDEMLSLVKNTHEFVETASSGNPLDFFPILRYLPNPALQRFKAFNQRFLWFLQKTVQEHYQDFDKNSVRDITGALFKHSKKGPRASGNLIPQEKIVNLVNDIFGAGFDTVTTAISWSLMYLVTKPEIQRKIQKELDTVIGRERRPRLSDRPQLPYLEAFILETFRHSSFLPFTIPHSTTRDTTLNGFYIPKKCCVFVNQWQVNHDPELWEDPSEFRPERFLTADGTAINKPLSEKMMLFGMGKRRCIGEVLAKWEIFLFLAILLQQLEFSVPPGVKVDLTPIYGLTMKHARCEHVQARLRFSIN
Sequence of Cytochrome P450 2C9 (Homo sapiens) (P11712 whole entry, looked up): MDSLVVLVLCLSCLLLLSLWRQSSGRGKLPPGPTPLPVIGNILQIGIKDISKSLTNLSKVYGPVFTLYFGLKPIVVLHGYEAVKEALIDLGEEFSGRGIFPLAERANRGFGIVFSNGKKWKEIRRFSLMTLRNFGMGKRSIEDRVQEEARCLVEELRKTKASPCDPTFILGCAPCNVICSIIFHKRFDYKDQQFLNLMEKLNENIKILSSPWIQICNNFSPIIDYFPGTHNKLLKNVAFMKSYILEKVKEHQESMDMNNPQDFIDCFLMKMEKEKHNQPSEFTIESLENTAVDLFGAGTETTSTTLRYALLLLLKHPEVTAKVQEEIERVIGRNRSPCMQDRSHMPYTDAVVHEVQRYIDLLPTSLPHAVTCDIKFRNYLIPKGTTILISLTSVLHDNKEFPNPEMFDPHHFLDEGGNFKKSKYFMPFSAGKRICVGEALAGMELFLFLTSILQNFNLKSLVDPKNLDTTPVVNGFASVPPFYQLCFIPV
Sequence of Nuclear receptor subfamily 1 group I member 2 (Homo sapiens) (O75469 whole entry, looked up): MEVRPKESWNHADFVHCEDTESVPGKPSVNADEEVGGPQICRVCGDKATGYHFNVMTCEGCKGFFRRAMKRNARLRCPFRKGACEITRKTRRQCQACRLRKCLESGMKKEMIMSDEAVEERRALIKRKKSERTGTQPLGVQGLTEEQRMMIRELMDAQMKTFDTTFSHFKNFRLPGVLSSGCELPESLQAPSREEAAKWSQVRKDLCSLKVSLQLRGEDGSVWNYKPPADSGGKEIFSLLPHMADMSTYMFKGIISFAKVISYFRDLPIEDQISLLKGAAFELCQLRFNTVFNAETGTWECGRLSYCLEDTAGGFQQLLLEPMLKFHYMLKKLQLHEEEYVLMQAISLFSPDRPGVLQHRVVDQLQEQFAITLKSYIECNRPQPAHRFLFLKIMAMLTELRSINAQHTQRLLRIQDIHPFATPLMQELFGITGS
Sequence of Voltage-gated inwardly rectifying potassium channel KCNH2 (Homo sapiens) (Q12809 whole entry, looked up): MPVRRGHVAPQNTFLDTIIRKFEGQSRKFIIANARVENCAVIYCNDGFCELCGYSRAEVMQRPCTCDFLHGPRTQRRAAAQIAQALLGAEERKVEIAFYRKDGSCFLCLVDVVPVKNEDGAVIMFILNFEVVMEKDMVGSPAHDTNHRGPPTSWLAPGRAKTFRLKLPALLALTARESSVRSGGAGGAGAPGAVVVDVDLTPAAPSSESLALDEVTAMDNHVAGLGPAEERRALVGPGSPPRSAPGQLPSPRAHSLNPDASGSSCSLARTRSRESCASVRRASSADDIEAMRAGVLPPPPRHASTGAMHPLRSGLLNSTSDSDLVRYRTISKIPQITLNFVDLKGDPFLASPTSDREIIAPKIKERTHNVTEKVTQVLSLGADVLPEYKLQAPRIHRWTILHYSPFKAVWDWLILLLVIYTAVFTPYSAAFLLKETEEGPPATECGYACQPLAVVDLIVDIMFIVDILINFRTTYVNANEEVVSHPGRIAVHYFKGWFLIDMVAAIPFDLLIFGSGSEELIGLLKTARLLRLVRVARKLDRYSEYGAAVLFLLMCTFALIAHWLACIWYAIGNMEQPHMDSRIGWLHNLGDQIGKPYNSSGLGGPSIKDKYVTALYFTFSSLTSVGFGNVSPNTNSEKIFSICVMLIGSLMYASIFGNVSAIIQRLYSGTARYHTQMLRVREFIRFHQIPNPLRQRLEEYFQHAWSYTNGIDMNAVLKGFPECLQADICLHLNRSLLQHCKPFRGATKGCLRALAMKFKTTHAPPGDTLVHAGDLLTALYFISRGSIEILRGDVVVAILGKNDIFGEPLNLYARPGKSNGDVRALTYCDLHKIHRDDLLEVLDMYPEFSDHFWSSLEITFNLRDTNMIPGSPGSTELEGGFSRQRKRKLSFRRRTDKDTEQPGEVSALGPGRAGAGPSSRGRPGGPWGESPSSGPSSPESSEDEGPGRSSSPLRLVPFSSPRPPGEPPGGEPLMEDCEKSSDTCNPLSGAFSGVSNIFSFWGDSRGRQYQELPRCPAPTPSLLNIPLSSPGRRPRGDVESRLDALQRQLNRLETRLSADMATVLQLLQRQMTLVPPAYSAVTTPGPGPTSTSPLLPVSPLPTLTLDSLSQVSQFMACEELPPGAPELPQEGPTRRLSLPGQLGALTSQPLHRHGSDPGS
Sequence of Cytochrome P450 3A4 (Homo sapiens) (P08684 whole entry, looked up): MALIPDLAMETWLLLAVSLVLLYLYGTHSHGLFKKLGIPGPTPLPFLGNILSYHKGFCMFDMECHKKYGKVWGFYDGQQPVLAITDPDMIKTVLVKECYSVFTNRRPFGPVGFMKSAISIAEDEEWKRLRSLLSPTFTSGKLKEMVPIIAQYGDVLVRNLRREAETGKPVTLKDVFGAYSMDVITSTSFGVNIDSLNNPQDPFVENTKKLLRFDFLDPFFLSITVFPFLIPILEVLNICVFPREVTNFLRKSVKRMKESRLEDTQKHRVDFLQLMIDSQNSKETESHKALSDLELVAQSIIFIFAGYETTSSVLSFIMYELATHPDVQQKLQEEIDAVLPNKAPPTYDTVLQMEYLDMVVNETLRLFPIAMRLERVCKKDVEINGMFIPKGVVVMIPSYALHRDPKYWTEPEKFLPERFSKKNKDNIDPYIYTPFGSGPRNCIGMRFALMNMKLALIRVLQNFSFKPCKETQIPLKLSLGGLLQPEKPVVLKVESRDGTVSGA

CCCCCCCO
72 µM (active) and inactive: Potency [8]
inactive: Potency [1] | Potency [2] | Potency [3] | outcome [4] | Potency [5] | Potency [6] | Potency [7] | Potency [9] | Potency [10] | Potency [11]

CC(C)(C)c1cc(Cc2cc(C(C)(C)C)c(O)c(C(C)(C)C)c2)cc(C(C)(C)C)c1O
inactive and 71 µM (active): Potency [10]
inactive: Potency [1] | Potency [2] | outcome [4] | Potency [5] | Potency [6] | Potency [7] | Potency [8] | Potency [9] | Potency [11]

CC(=O)CCC=C(C)C
inactive: Potency [1] | Potency [2] | outcome [4] | Potency [5] | Potency [6] | Potency [7] | Potency [8] | Potency [9] | Potency [10] | Potency [12] | Potency [11]

CNC(=O)Oc1ccc2c(c1)[C@]1(C)CCN(C)[C@@H]1N2C
inactive: Potency [1] | Potency [2] | outcome [4] | Potency [5] | Potency [6] | max activation [13] -1.54% | Potency [14] | outcome [15] | Potency [10] | Potency [12] | Potency [11]
25.2 µM (active) and inactive: Potency [8]
active: Potency [7] 564 nM and 977 nM

O=C1c2ccccc2CCc2ccccc21
55.6 µM (active) and inactive: Potency [6]
inactive: Potency [1] | Potency [2] | outcome [4] | Potency [5] | Potency [7] | Potency [11]
active: Potency [8] 18.2 µM and 7.76 µM | Potency [9] 36.3 µM | Potency [10] 1.45 µM and 1.62 µM

CCCCC(C=O)CC (stereo not given)
inactive: Potency [1] | Potency [2] | outcome [4] | Potency [5] | Potency [6] | Potency [7] | Potency [8] | Potency [9] | Potency [10] | Potency [12] | Potency [11]

COc1ccc(OC)cc1
40.7 µM (active) and inactive: Potency [8]
inactive: Potency [1] | Potency [2] | outcome [4] | Potency [5] | Potency [6] | Potency [7] | Potency [9] | Potency [12] | Potency [11]

CCNc1cccc(C)c1
30.5 µM (active) and inactive: Potency [8]
inactive: Potency [1] | Potency [2] | outcome [4] | Potency [5] | Potency [6] | Potency [7] | Potency [10] | Potency [12] | Potency [11]

CN(C)c1ccc(O)c2c1C[C@H]1C[C@H]3[C@H](N(C)C)C(=O)C(C(N)=O)=C(O)[C@@]3(O)C(=O)C1=C2O
inactive: Potency [1] | Potency [2] | outcome [4] | Potency [6] | max activation [13] -2.35% | Potency [14] | outcome [15] | Potency [7] | Potency [8] | Potency [9] | Potency [10] | Potency [12] | Potency [11]
active: Potency [5] 54.5 µM and 29.8 µM

CC(C)OP(=O)(CP(=O)(OC(C)C)OC(C)C)OC(C)C
inactive: Potency [1] | Potency [2] | outcome [4] | Potency [5] | Potency [7] | Potency [9] | Potency [10]
35.6 µM (active) and inactive: Potency [8]
27.3 µM (active) and inactive: Potency [6]

CCOC(=O)c1ccc(N)cc1
39.9 µM (active) and inactive: Potency [8]
active: Potency [9] 35.6 µM | Potency [10] 12.6 µM
inactive: Potency [1] | Potency [2] | outcome [4] | Potency [5] | Potency [6] | max activation [13] -0.927% | Potency [14] | outcome [15] | Potency [7] | Potency [12] | Potency [11]

CC1(C)CC(N)CC(C)(CN)C1 (stereo not given)
active: Potency [6] 49.3 µM and 24.3 µM | Potency [11] 5.73 µM and 4.48 µM
inactive: Potency [1] | Potency [2] | outcome [4] | Potency [5] | Potency [8] | Potency [10] | Potency [12]
36.1 µM (active) and inactive: Potency [7]

C=CCc1ccc(OC)c(OC)c1
inactive: Potency [1] | Potency [2] | Potency [3] | outcome [4] | Potency [5] | Potency [6] | Potency [7] | Potency [8] | Potency [11]
active: Potency [10] 18 µM and 22.4 µM

OCc1ccccc1
inactive: Potency [1] | Potency [2] | outcome [4] | Potency [5] | Potency [6] | max activation [13] -0.795% | Potency [14] | outcome [15] | Potency [7] | Potency [10] | Potency [12] | Potency [11]
active: Potency [8] 35.1 µM

C=C(C)C(=O)OCC(C)C
17.5 µM (active) and inactive: Potency [6]
39.8 µM (active) and inactive: Potency [1]
55.2 µM (active) and inactive: Potency [2]
inactive: outcome [4] | Potency [5] | Potency [7] | Potency [8] | Potency [9] | Potency [10] | Potency [11]

CCCCCC(=O)O
inactive: Potency [1] | Potency [2] | outcome [4] | Potency [5] | Potency [6] | Potency [7] | Potency [9] | Potency [10] | Potency [11]
71.1 µM (active) and inactive: Potency [8]

CCCCCCCC=O
inactive: Potency [1] | Potency [2] | outcome [4] | Potency [5] | Potency [6] | Potency [7] | Potency [8] | Potency [9] | Potency [10] | Potency [12] | Potency [11]

CC(C)(C#N)c1cc(Cn2cncn2)cc(C(C)(C)C#N)c1
inactive: Potency [1] | Potency [2] | Potency [3] | outcome [4] | Potency [5] | max activation [13] 0.273% | Potency [7] | Potency [12]
active: Potency [8] 21.8 µM and 15.5 µM | Potency [10] 9.75 µM and 15.5 µM

CCOCCOCCOCCO
82.4 µM (active) and inactive: Potency [8]
inactive: Potency [1] | Potency [2] | Potency [3] | outcome [4] | Potency [5] | Potency [6] | Potency [7] | Potency [12] | Potency [11]

C[C@]12CCC(=O)C=C1CC[C@@H]1[C@@H]2[C@@H](O)C[C@@]2(C)[C@H]1CC[C@]2(O)C(=O)CO
inactive: Potency [1] | Potency [2] | Potency [3] | outcome [4] | Potency [5] | max activation [13] 9.15% | Potency [7] | Potency [8]
